# Experimental data reported in PubChem BioAssay (EPA / NIEHS).
# Records with an inconclusive call do not appear. Active and inactive are the calls of the source. The calls were made as follows: active = hit-call score of the fitted dose curve at least 0.9, where 1 is the maximum; inconclusive = response in the unintended direction; inactive = score below 0.9.
# Experiments:
# [1] = target: rat Opioid Receptor, Non-selective Binding, Oprm1 (gene 25601) (UniProt P33535); assay: NVS_GPCR_rOpiate_NonSelective: NovaScreen (NVS) G Protein-Coupled Receptor Assay for rat Opioid Receptor, Non-selective Binding (AID 2283318)
# Chain of rat Opioid Receptor, Non-selective Binding, Oprm1 (gene 25601) (P33535 whole entry, looked up): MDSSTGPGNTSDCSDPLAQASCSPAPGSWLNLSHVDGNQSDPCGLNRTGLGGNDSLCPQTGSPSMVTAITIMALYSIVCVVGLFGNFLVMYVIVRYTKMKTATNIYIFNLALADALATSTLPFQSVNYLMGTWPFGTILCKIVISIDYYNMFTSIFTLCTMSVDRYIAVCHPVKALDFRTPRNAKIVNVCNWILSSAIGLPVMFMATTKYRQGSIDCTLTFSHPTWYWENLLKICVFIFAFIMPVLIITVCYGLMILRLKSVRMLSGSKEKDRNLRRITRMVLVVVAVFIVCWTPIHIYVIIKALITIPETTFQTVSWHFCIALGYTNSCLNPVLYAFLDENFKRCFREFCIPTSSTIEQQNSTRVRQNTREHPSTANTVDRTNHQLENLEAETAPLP
# Outline: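 Rat forebrain membranes, cell-free radioligand binding with filter-based scintillation counting, read 1.5 h after dosing. Primary screen in duplicate at 25 uM; actives retested in concentration series. Loss of signal versus DMSO baseline scored.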
# NCBI gene 24521 = assay: NVS_IC_rKATPCh: NovaScreen (NVS) Ion Channel Assay for rat Potassium Channel, ATP-Sensitive (KATPCh) (AID 2283319)
# Outline: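 Rat cortical membranes; radioligand binding at ATP-sensitive K channel site, filter-based scintillation counting 2 h after dosing. Single-point duplicate screen at 25 uM, hits rerun in concentration-response up to 50 uM; loss of signal versus DMSO.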
# [2] = NVS_IC_rCaDHPRCh_L: NovaScreen (NVS) Ion Channel Assay for rat Calcium Channel, Type L, Dihydropyridine Site (CaDHPRCh_L) (AID 2283320)
# Outline: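 Radioligand binding to dihydropyridine site on rat cortical membranes, filter-based scintillation counting, 1 h after dosing. Screened in duplicate at 25 uM; actives rerun in concentration-response up to 50 uM. Loss of signal versus DMSO baseline.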
# [3] = target: Sodium channel protein type 1 subunit alpha (Rattus norvegicus) (UniProt P04774); assay: NVS_IC_rNaCh_site2: NovaScreen (NVS) Ion Channel Assay for rat Sodium Channel, Site 2 (NaCh) (AID 2283322);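 also: hit means loss of radioligand binding signal relative to DMSO so AC50 marks displacement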
# Outline: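 Membranes: rat forebrain. Format: competitive radioligand displacement, filter separation, scintillation readout, 1 h exposure. Primary screen in duplicate at 25 uM; actives retested in concentration series.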
# [4] = target: rat Glutamate, AMPA Site (AMPA), Gria1 (gene 50592) (UniProt P19490); assay: NVS_LGIC_rAMPA: NovaScreen (NVS) Ligand-Gated Ion Channel Assay for rat Glutamate, AMPA Site (AMPA) (AID 2283324)
# Chain of rat Glutamate, AMPA Site (AMPA), Gria1 (gene 50592) (P19490 whole entry, looked up): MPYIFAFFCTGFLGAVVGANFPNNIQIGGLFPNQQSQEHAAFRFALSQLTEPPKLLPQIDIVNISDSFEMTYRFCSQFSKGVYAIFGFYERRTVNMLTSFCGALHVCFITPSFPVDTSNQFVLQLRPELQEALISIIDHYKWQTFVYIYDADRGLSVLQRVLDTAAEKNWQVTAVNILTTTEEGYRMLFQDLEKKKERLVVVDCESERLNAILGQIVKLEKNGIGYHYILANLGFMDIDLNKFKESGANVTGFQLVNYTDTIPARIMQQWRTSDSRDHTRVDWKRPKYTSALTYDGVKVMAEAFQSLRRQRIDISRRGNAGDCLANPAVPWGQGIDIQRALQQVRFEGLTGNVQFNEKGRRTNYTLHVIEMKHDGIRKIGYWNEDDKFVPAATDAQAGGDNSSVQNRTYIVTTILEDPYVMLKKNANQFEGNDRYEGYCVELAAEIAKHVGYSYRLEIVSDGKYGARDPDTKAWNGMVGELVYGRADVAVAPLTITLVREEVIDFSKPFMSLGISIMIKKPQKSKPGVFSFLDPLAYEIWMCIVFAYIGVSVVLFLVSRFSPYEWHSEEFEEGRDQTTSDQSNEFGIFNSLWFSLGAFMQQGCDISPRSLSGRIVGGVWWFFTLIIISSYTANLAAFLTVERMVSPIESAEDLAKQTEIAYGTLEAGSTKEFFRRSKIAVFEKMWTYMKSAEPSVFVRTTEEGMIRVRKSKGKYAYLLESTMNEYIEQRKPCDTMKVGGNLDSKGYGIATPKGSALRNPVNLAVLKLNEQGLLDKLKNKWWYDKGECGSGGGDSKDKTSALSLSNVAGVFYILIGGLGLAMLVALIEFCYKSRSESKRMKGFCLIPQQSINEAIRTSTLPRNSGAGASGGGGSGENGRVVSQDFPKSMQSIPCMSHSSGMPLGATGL
# Outline: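 Rat forebrain membranes; radioligand binding read 1 h after dosing by filtration and scintillation counting. Duplicate single-point screen at 25 uM, then concentration-response to 50 uM for threshold hits (e.g. 30% inhibition); loss of signal vs DMSO.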
# [5] = target: rat Gamma-Aminobutyric Acid Type A Receptor, Non-Selective (GABAR-NonSelective), Gabra1 (gene 29705) (UniProt P62813); assay: NVS_LGIC_rGABAR_NonSelective: NovaScreen (NVS) Ligand-Gated Ion Channel Assay for rat Gamma-Aminobutyric Acid Type A Receptor, Non-Selective (GABAR-NonSelective) (AID 2283326)
# Chain of rat Gamma-Aminobutyric Acid Type A Receptor, Non-Selective (GABAR-NonSelective), Gabra1 (gene 29705) (P62813 whole entry, looked up): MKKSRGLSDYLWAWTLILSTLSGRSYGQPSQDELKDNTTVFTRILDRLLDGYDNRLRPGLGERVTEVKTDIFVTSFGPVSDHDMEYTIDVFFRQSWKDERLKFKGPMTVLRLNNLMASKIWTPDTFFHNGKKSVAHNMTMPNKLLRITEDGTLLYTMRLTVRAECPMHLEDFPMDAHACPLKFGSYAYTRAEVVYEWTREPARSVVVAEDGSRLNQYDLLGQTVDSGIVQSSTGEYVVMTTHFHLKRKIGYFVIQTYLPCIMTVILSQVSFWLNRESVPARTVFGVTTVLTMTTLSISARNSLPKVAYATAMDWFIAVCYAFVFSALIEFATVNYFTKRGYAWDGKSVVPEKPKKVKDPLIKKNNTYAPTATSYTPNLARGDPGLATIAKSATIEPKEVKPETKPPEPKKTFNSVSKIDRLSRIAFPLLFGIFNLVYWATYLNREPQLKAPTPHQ
# Outline: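 Radioligand displacement on rat whole-brain extract, 1 h, filter scintillation readout; signal loss fitted versus DMSO. Primary screen in duplicate at 25 uM; hits (e.g. ≥30% inhibition) retested in concentration-response up to 50 uM.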
# [6] = target: rat Glutamate, NMDA Agonist Site (GluNMDA), Grin1 (gene 24408) (UniProt P35439); assay: NVS_LGIC_rGluNMDA_Agonist: NovaScreen (NVS) Ligand-Gated Ion Channel Assay for rat Glutamate, NMDA Agonist Site (GluNMDA) (AID 2283327)
# Outline: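 Rat forebrain membranes, radioligand binding in the agonist-site protocol; 1 h after dosing; filter-based scintillation counting. Single-concentration duplicate screen at 25 uM, then concentration-response up to 50 uM for actives; gain-of-signal vs DMSO.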
# [7] = target: rat Vasopressin 1 Receptor (V1), Avpr1a (gene 25107) (UniProt P30560); assay: NVS_GPCR_rV1: NovaScreen (NVS) G Protein-Coupled Receptor Assay for rat Vasopressin 1 Receptor (V1) (AID 2283316)
# Chain of rat Vasopressin 1 Receptor (V1), Avpr1a (gene 25107) (P30560 whole entry, looked up): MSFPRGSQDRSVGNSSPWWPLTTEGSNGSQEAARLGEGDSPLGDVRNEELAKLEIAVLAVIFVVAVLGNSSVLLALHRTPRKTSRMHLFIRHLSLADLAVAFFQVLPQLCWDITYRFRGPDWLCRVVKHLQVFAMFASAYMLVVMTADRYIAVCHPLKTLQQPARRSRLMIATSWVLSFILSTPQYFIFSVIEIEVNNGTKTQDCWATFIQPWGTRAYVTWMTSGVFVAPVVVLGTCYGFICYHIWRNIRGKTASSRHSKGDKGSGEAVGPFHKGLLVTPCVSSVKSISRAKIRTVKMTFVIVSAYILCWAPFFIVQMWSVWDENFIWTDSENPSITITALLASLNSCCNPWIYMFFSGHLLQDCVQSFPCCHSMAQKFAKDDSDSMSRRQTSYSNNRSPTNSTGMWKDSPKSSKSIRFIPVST
# Outline: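 Radioligand binding on rat liver membranes, 1.5 h incubation, filter-based scintillation counting. Single 25 uM screen in duplicate; chemicals meeting threshold (e.g. 30% inhibition) run in concentration-response up to 50 uM.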
# [8] = target: bovine Gamma-Aminobutyric Acid Type A Receptor BDZ, alpha 5 site (GABARa5), GABRA5 (gene 523515) (UniProt Q08E50); assay: NVS_LGIC_bGABARa5: NovaScreen (NVS) Ligand-Gated Ion Channel Assay for bovine Gamma-Aminobutyric Acid Type A Receptor BDZ, alpha 5 site (GABARa5) (AID 2283323)
# Chain of bovine Gamma-Aminobutyric Acid Type A Receptor BDZ, alpha 5 site (GABARa5), GABRA5 (gene 523515) (Q08E50 whole entry, looked up): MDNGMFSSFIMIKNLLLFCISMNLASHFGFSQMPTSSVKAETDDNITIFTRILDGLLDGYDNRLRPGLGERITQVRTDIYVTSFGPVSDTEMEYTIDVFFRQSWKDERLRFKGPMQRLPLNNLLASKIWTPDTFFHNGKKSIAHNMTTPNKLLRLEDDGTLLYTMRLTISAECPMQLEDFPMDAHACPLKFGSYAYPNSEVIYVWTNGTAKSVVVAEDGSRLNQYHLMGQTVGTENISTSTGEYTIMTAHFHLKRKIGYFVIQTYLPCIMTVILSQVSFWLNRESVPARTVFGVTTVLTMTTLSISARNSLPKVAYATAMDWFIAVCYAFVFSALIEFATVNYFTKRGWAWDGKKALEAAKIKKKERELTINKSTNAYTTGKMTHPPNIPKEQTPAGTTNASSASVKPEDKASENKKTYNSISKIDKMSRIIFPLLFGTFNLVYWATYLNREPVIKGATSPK
# Outline: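 Radioligand competitive displacement binding on bovine hippocampal membranes, read 1 hr after dosing by filter-based scintillation counting. Primary screen at 25 uM in duplicate; actives (e.g. ≥30% inhibition) then run in concentration-response up to 50 uM.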
# [9] = target: human Serotonin, 5-Hydroxytryptamine Receptor 3 (5HT3), HTR3A (gene 3359) (UniProt P46098); assay: NVS_LGIC_h5HT3: NovaScreen (NVS) Ligand-Gated Ion Channel Assay for human Serotonin, 5-Hydroxytryptamine Receptor 3 (5HT3) (AID 2283325)
# Chain of human Serotonin, 5-Hydroxytryptamine Receptor 3 (5HT3), HTR3A (gene 3359) (P46098 whole entry, looked up): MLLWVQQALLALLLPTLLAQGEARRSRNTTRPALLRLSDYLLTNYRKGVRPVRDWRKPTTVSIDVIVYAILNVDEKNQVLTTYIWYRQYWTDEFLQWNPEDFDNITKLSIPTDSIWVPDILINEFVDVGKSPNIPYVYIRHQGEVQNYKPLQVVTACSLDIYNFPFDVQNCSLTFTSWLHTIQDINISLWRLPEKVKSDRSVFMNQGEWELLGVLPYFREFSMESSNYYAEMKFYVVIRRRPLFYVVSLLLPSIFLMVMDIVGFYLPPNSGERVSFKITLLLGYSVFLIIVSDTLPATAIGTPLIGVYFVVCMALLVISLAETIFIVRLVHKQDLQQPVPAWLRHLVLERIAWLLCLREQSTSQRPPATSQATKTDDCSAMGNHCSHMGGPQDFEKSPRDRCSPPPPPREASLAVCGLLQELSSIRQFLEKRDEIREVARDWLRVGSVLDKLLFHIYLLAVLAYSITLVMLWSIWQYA
# Outline: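 Radioligand displacement binding to human 5-HT3 from HEK293 membranes, read by filter-based scintillation counting after 1 h. Screen at 25 uM in duplicate; chemicals passing threshold were retested in concentration-response up to 50 uM.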
smiles,measurement,setting,value
CC(=O)NC1(c2cccc(F)c2)CCN(CC[C@@]2(c3ccc(Cl)c(Cl)c3)CN(c3ccccc3)C(=O)CO2)CC1,AC50,[1],7.82 µM (active)
same,AC50,NCBI gene 24521,4.88 µM (active)
same,AC50,[2],2.24 µM (active)
same,AC50,[3],0.449 µM (active)
CCC(=C(c1ccc(O)cc1)c1ccc(OCCN(C)C)cc1)c1ccccc1,AC50,[3],4.03 µM (active)
Cc1cc(CCN2CCN(c3nsc4ccccc34)CC2)cc2c1NC(=O)CC2(C)C,outcome,[4],inactive
CCN(CC)CCNc1ccc(CNC=O)c2sc3ccc(OC)cc3c(=O)c12,outcome,[1],inactive
same,AC50,[3],12.7 µM (active)
same,outcome,[5],inactive
Cc1cc(C)c(O)c(C)c1,outcome,[4],inactive
same,outcome,[6],inactive
O=c1c(-c2ccc(O)cc2)coc2cc(O)ccc12,outcome,[1],inactive
O=C(O)Cc1cc(I)c(Oc2cc(I)c(O)c(I)c2)c(I)c1,outcome,[1],inactive
same,outcome,[3],inactive
CC[C@H](C)[C@@H](C(=O)O)n1sc2ccccc2c1=O,outcome,[4],inactive
c1ccc2c(c1)Cc1ccccc1-2,outcome,[1],inactive
CCCOC(=O)c1ccc(O)cc1,AC50,[3],31.2 µM (active)
CC#C[C@]1(O)CC[C@H]2[C@@H]3CCC4=CC(=O)CCC4=C3[C@@H](c3ccc(N(C)C)cc3)C[C@@]21C,outcome,[7],inactive
same,AC50,[1],0.404 µM (active)
same,AC50,[3],6.71 µM (active)
COC(=O)CCCCC(=O)OC,outcome,[4],inactive
Cc1oc(-c2ccccc2)nc1CCOc1ccc(C[C@H](Nc2ccccc2C(=O)c2ccccc2)C(=O)O)cc1,outcome,[1],inactive
same,AC50,[2],25 µM (active)
same,AC50,[3],25 µM (active)
CCCCCCCCCCCCCC[N+](C)(C)C,AC50,[3],8.44 µM (active)
CN1CCN(c2ccccc2/C=C2\SCCN(c3ccc(Cl)c(Cl)c3)C2=O)CC1,outcome,[4],inactive
ClC1=C(Cl)C(Cl)(Cl)C(Cl)=C1Cl,outcome,[1],inactive
same,outcome,[2],inactive
OC1CCCCC1,outcome,[3],inactive
O=C(OCCOCCOC(=O)c1ccccc1)c1ccccc1,outcome,[8],inactive
CC[C@H](c1ccc(O)cc1)[C@@H](CC)c1ccc(O)cc1,AC50,[1],5.14 µM (active)
same,outcome,[3],inactive
CCCOc1sc(C(=O)N2CCC(c3cc(CN)ccc3F)CC2)c(C)c1Br,AC50,[7],23.2 µM (active)
same,AC50,[1],11 µM (active)
same,AC50,[2],14.7 µM (active)
same,AC50,[3],1.01 µM (active)
COCC(C)OCC(C)O (stereo not drawn),outcome,[1],inactive
CC(=O)CC(C)(C)O,outcome,[1],inactive
Nc1cccc2c(N)cccc12,AC50,[3],18.5 µM (active)
NC(=O)N(O)[C@@H]1C=C[C@H](Oc2cccc(Oc3ccc(F)cc3)c2)C1,outcome,[1],inactive
same,outcome,[3],inactive
same,outcome,[4],inactive
same,outcome,[9],inactive
CCCCCCCC(=O)O,outcome,[1],inactive
same,outcome,[8],inactive
same,outcome,[4],inactive
same,outcome,[9],inactive
CCCCCCCCCCCCc1ccccc1S(=O)(=O)O,AC50,[6],20.1 µM (active)
